# From PubChem BioAssay
# Many of the other results were omitted from the sample, so hits are more common in it than they were.
# EZH2 inh: inhibitors of human EZH2/PRC2 methyltransferase; Q15910; PRC2 H3K27 methylation, DELFIA TRF, 1 h; inhibition, % at 12.5 µM; hit rate 0.35% among 57,000; AID 651548;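 active = mean inhibition of replicates at least 50% and every single replicate also reaching 50%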;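 also: dimethyl H3K27 on biotinylated H3 21-44 peptide detected by antibody; plate controls were median neutral control wells for no effect and median positive control wells for full effect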
# Target sequence (Q15910 whole entry, looked up): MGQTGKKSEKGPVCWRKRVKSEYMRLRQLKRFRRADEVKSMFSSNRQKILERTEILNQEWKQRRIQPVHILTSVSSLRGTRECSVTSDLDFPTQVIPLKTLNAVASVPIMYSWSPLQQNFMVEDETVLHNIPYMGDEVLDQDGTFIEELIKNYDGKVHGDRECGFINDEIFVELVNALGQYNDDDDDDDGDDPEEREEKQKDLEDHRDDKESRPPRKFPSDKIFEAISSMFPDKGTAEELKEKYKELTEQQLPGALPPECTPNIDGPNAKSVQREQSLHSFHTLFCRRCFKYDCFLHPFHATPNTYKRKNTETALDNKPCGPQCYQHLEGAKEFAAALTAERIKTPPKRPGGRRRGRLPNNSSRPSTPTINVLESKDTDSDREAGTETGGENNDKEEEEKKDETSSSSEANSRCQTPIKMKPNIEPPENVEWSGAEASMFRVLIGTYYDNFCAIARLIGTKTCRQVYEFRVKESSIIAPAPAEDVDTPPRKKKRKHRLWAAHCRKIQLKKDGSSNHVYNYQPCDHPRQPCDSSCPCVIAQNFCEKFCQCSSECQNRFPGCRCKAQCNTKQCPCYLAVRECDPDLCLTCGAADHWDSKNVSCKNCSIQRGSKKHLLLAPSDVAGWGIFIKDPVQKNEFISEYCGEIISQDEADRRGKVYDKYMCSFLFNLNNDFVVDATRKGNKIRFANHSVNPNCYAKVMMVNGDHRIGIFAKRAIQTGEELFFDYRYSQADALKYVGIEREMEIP
# An asterisk follows results filed as active.
SMILES,EZH2 inh
O=C(O)CCCCCC(=O)N/N=C/c1ccc(N(c2ccccc2)c2ccccc2)cc1,60.9*
O=C(N[C@@H](Cc1ccccc1)Cn1cc(CN2C(=O)COC[C@H]2c2ccccc2)nn1)c1ccccc1,4.1
COc1cccc(C(=O)Nc2ccc3c(c2)OC[C@H](C)N(CCc2ccccc2)C[C@@H](C)[C@H](OC)CN(C)C3=O)c1,-5.9
C[C@@H]1CN([C@H](C)CO)C(=O)c2cc(NS(=O)(=O)c3cccs3)ccc2O[C@@H]1CN(C)Cc1ccc(-c2ccccc2)cc1,53.7*
COc1cc(O)cc2c1C(=O)OC(C)C2 (configuration not stated),11.9
COC(=O)C1=CO[C@@H](O[C@@H]2O[C@H](CO)[C@@H](O)[C@H](O)[C@H]2O)[C@@H]2[C@@H]3CN4CCc5c([nH]c6ccccc56)[C@]4(C[C@H]12)O3,51.8*
COc1cc(C2c3c(cc(OC)c(O)c3OC)CC(CO)C2COC2OC(CO)C(O)C(O)C2O)cc(OC)c1O (configuration not stated),100.6*
CSc1nc(N2CCCCC2)c2c(c1C#N)CCCC2,62.6*
N#Cc1c(-c2ccco2)nc(SCC(=O)Nc2ccc(I)cc2)[nH]c1=O,53.9*
Cc1nn(-c2ccccc2)nc1C(=O)N(C)c1nnc(C(F)(F)F)s1,15.6
O=C(C[C@H]1C[C@@H]2c3cc(NC(=O)NC4CCCCC4)ccc3O[C@@H]2[C@H](CO)O1)NCc1cccnc1,-4.4
COc1ccc(-c2nc(SCC(=O)Nc3ccc(Cl)cc3)[nH]c(=O)c2C#N)cc1,28.6
COCCNc1ncnc2c1cnn2Cc1ccc(C)cc1,-4.8
CN(C)CC(=O)N[C@H]1C=C[C@H](CC(=O)NCc2ccccc2F)O[C@H]1CO,4.4
COc1ccc(N(C(=O)C2CCCCC2)S(=O)(=O)c2cccc3cccnc23)cc1,7.9
COc1cccc(-c2ccc3c(c2)O[C@H](CN(C)C)[C@@H](C)CN([C@@H](C)CO)S3(=O)=O)c1,-2.1
C[C@@H]1CN([C@@H](C)CO)C(=O)c2cc(C#CCN(C)C)cnc2O[C@H]1CN(C)Cc1ccc(F)cc1,-8.7
C[C@H]1CN([C@@H](C)CO)C(=O)c2cccc(NC(=O)c3ccncc3)c2O[C@@H]1CN(C)S(C)(=O)=O,4.9
CC(=O)N(C)C[C@@H]1Oc2ncc(C#C[C@H](C)O)cc2C(=O)N([C@H](C)CO)C[C@H]1C,-14.3
O=c1cc(O)cc(/C=C/c2ccc(O)c(O)c2)o1,86.9*
C[C@H](CO)N1C[C@H](C)[C@H](CN(C)Cc2ccccc2)Oc2ccc(NS(=O)(=O)c3ccccc3)cc2CC1=O,-2.5
O=C1O[C@H](c2ccccc2)[C@H](c2ccccc2)N2[C@H]1[C@@H](C(=O)N1CCCCCCC1)[C@]1(C(=O)Nc3ccc(C#CC4(O)CCCCCC4)cc31)[C@H]2c1ccc(OCCO)cc1,-20.2
O=C(N[C@H]1CC[C@@H](CCNC(=O)C2CCCCC2)O[C@H]1CO)c1ccccn1,12.5
Cc1cc(C)nc(NS(=O)(=O)c2ccc(NC(=O)c3ccc(-c4ccccc4)cc3)cc2)n1,55.7*
O=C(CSc1n[nH]c(-c2ccc(Cl)cc2Cl)n1)Nc1cc(C(F)(F)F)ccc1Cl,9.3
SMILES,EZH2 inh
O=C(CSc1nc2ccccc2[nH]1)Nc1ccc(I)cc1,18.0
COC(=O)C[C@H]1C[C@@H]2c3cc(NC(=O)CN(C)C)ccc3O[C@@H]2[C@@H](CO)O1,13.6
C[C@H](CO)N1C[C@H](C)[C@@H](CN(C)C)Oc2ccc(NC(=O)Cc3ccccc3)cc2CC1=O,-10.1
O=C(C[C@H]1CC[C@@H](NS(=O)(=O)c2ccccc2)[C@@H](CO)O1)NCc1ccncn1,-12.0
O=C(CSc1n[nH]c(-c2ccco2)n1)Nc1ccc(F)cc1,-0.1
O=C(OCc1nc2ccccc2s1)c1ccco1,-0.7
COc1ccccc1NC(=O)CSc1nnc(-c2ccc(F)cc2)n1C,-8.0
C[C@H]1CN([C@@H](C)CO)C(=O)c2cc(C#Cc3cccnc3)cnc2O[C@@H]1CN(C)Cc1cccnc1,-10.4
O=C(CCCCCCC(=O)Nc1ccccc1O)N/N=C/c1ccc(F)cc1,-3.0
C[C@@H]1CN([C@H](C)CO)C(=O)c2cc(NC(=O)C3CC3)ccc2O[C@H]1CN(C)Cc1ccc(C(=O)Nc2ccccc2N)cc1,-5.4
O=C(Nc1ccc(S(=O)(=O)Nc2ncccn2)cc1)c1ccc(-c2ccccc2)cc1,28.1
COc1cc(/C=C/C(=O)CC(=O)/C=C/c2ccc(O)c(OC)c2)ccc1O,10.5
CN1CCN(C(=O)C[C@@H]2C[C@@H]3c4cc(NC(=O)Cc5ccncc5)ccc4O[C@@H]3[C@@H](CO)O2)CC1,-2.1
Cc1cc(C)nc(NS(=O)(=O)c2ccc(Nc3nc(-c4ccc(F)cc4)cs3)cc2)n1,58.2*
NC(=O)[C@@H]1[C@H]2C(=O)O[C@H](c3ccccc3)[C@H](c3ccccc3)N2[C@H](c2ccc(OCCO)cc2)[C@@]12C(=O)Nc1ccc(C#CC3(O)CCCCCC3)cc12,-28.7
O=C(N[C@H]1C=C[C@H](CC(=O)N2CCCCC2)O[C@@H]1CO)c1cccc(F)c1,2.5
CC(C)C#Cc1ccc2c(c1)O[C@@H](CN(C)S(C)(=O)=O)[C@@H](C)CN([C@H](C)CO)S2(=O)=O,-5.1
C#C[C@]1(O)CC[C@H]2[C@@H]3CCC4=Cc5oncc5C[C@]4(C)[C@H]3CC[C@@]21C,-8.8
CO[C@H]1CN(C)C(=O)c2ccc(NC(C)=O)cc2OC[C@H](C)N(C(=O)Cc2ccccn2)C[C@H]1C,5.3
COc1ccc(CN(C)C[C@@H]2OCCCC[C@@H](C)Oc3ccc(NS(C)(=O)=O)cc3C(=O)N([C@@H](C)CO)C[C@H]2C)cc1,1.5
NC(=O)[C@@H]1[C@H]2C(=O)O[C@H](c3ccccc3)[C@H](c3ccccc3)N2[C@H](c2ccccc2OCCO)[C@@]12C(=O)Nc1ccc(C#CCCO)cc12,-37.8
Cc1cc(Oc2ccccc2)nc(SCCOc2ccccc2)n1,51.9*
Cc1cc(C)nc(NS(=O)(=O)c2ccc(NC(=O)c3ccc(C(=O)c4ccccc4)cc3)cc2)n1,7.4
CC(=O)c1ccc(NC(=O)CSc2nc(-c3ccccc3)c(C#N)c(=O)[nH]2)cc1,-7.8
O=C(CCCCCCC(=O)Nc1ccccc1O)N/N=C/c1ccc(-c2ccccc2)c(F)c1,51.0*
SMILES,EZH2 inh
C[C@H]1CN([C@@H](C)CO)C(=O)c2cc(NC(=O)C3CC3)ccc2O[C@H]1CN(C)C(=O)Nc1ccc(F)cc1,-2.6
O=C(CCCCCCC(=O)Nc1ccccc1O)N/N=C/c1ccc(O)c(O)c1,-26.8
O=C(NO)c1cccc(C(=O)N/N=C/c2ccc(O)c(O)c2O)c1,95.0*
Cc1nc(S(=O)(=O)N[C@@H]2CCN(Cc3ccc(OCCO)cc3)C2)cn1C,4.4
CC1(OC(=O)/C=C/c2ccccc2)CC(O)C2C=COC(OC3OC(CO)C(O)C(O)C3O)C21 (configuration not stated),11.6
Cc1ccc(S(=O)(=O)N[C@@H]2CC[C@@H](CCNC(=O)C3CCCCC3)O[C@H]2CO)cc1,6.7
O=S(=O)(N[C@@H]1CC[C@@H](CCn2cc(C3(O)CCCC3)nn2)O[C@@H]1CO)c1ccc(Cl)cc1,0.7
O=C(C[C@@H]1CC[C@H](NS(=O)(=O)c2ccc(F)cc2)[C@H](CO)O1)N1CCN(c2ccccc2)CC1,-3.1
C[C@@H]1CN([C@H](C)CO)S(=O)(=O)c2ccc(-c3ccccc3)cc2O[C@H]1CN(C)Cc1cccc(F)c1,55.1*
CC(C)c1cn(CC[C@@H]2CC[C@@H](NS(=O)(=O)c3ccc(Cl)cc3)[C@@H](CO)O2)nn1,-6.4
